Several values for one entry are separate records, joined by “and”; a condition that tells them apart may be missing. Equal entries are not always repeated. Out of some 5,500 compounds screened, about 2,000 (36%) were called active. Inconclusive results (about 18%) are left out. Rule as the data show it: active = normalized growth mostly below about 0.91 (no sharp cut-off); inconclusive = no clear call, values can overlap the other calls; inactive = mostly above about 0.92. Some of the results follow.
Experiment: chemical genetic growth profiling, strain panel (AID 1159580);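 also: tested at 20 µM; growth read once vehicle control cultures reached saturation at 30 °C; 1 = growth at the plate median or of vehicle wells; lower values mean less growth of the strain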
Details: growth OD

Measured: normalized growth

Cc1nc2ccccn2c(=O)c1CCN1CCC(C(=O)c2ccc(F)cc2)CC1
inactive: S. cerevisiae deletion strains, locus YJR075W, strain HOC1, stronger effect = lower value 0.974 and 1.01 | S. cerevisiae deletion strains, locus YKL009W, strain mrt4, stronger effect = lower value 1.01 | S. cerevisiae deletion strains, locus YKL068W, stronger effect = lower value 1 | S. cerevisiae deletion strains, locus YKL085W, strain MDH1 (second series), stronger effect = lower value 1.03 | S. cerevisiae deletion strains, locus YKL085W, strain MDH1, stronger effect = lower value 1.03 | S. cerevisiae deletion strains, locus YKL160W, strain elf1, stronger effect = lower value 0.991 | S. cerevisiae deletion strains, locus YKL190W, strain CNB1, stronger effect = lower value 1.02 | S. cerevisiae deletion strains, locus YKR001C, strain vps1, stronger effect = lower value 0.995 | S. cerevisiae deletion strains, locus YKR026C, strain gcn3, stronger effect = lower value 0.98 | S. cerevisiae deletion strains, locus YKR091W, strain srl3, stronger effect = lower value 0.994 | S. cerevisiae deletion strains, locus YLL001W, strain dnm1, stronger effect = lower value 0.997 | S. cerevisiae deletion strains, locus YLL026W, stronger effect = lower value 0.989 | S. cerevisiae deletion strains, locus YLL041C, strain sdh2, stronger effect = lower value 0.991 | S. cerevisiae deletion strains, locus YLR027C, strain aat2, stronger effect = lower value 1 | S. cerevisiae deletion strains, locus YLR039C, strain RIC1, stronger effect = lower value 1.03 | S. cerevisiae deletion strains, locus YLR058C, strain SHM2, stronger effect = lower value 1.02 | S. cerevisiae deletion strains, locus YLR102C, strain apc9, stronger effect = lower value 0.993 | S. cerevisiae deletion strains, locus YLR113W, strain HOG1, stronger effect = lower value 1.01 | S. cerevisiae deletion strains, locus YLR221C, strain rsa3, stronger effect = lower value 1 | S. cerevisiae deletion strains, locus YLR258W, strain gsy2, stronger effect = lower value 0.986 | S. cerevisiae deletion strains, locus YLR262C, strain YPT6 (second series), stronger effect = lower value 0.954 | S. cerevisiae deletion strains, locus YLR262C, strain YPT6, stronger effect = lower value 1.05 | S. cerevisiae deletion strains, locus YLR268W, strain sec22, stronger effect = lower value 0.995 | S. cerevisiae deletion strains, locus YLR320W, strain mms22, stronger effect = lower value 1 | S. cerevisiae deletion strains, locus YLR330W, strain CHS5, stronger effect = lower value 1.02 | S. cerevisiae deletion strains, locus YLR342W, strain FKS1 (second series), stronger effect = lower value 0.988 | S. cerevisiae deletion strains, locus YLR342W, strain FKS1, stronger effect = lower value 0.988 | S. cerevisiae deletion strains, locus YLR357W, strain rsc2, stronger effect = lower value 0.924 | S. cerevisiae deletion strains, locus YLR370C, strain arc18, stronger effect = lower value 0.991 | S. cerevisiae deletion strains, locus YLR371W, strain rom2, stronger effect = lower value 0.989 | S. cerevisiae deletion strains, locus YLR384C, strain iki3, stronger effect = lower value 0.985 | S. cerevisiae deletion strains, locus YLR418C, strain cdc73, stronger effect = lower value 1.01 | S. cerevisiae deletion strains, locus YML016C, strain PPZ1, stronger effect = lower value 1.02 | S. cerevisiae deletion strains, locus YML032C, strain rad52, stronger effect = lower value 0.985 | S. cerevisiae deletion strains, locus YML120C, strain ndi1, stronger effect = lower value 1 | S. cerevisiae deletion strains, locus YML124C, strain tub3, stronger effect = lower value 0.995 | S. cerevisiae deletion strains, locus YMR058W, strain fet3, stronger effect = lower value 1 | S. cerevisiae deletion strains, locus YMR078C, strain ctf18, stronger effect = lower value 0.994 | S. cerevisiae deletion strains, locus YMR125W, strain sto1, stronger effect = lower value 0.962 | S. cerevisiae deletion strains, locus YMR129W, stronger effect = lower value 0.998 | S. cerevisiae deletion strains, locus YMR205C, strain PFK2, stronger effect = lower value 0.985 | S. cerevisiae deletion strains, locus YMR223W, strain ubp8, stronger effect = lower value 0.966 | S. cerevisiae deletion strains, locus YMR231W, strain pep5, stronger effect = lower value 0.977 | S. cerevisiae deletion strains, locus YMR307W, strain GAS1, stronger effect = lower value 1.01 and 1 | S. cerevisiae deletion strains, locus YNL067W, strain RPL9B, stronger effect = lower value 1.04 | S. cerevisiae deletion strains, locus YNL071W, strain lat1, stronger effect = lower value 0.993 | S. cerevisiae deletion strains, locus YNL128W, strain TEP1, stronger effect = lower value 1.02 and 1.01 | S. cerevisiae deletion strains, locus YNL153C, strain GIM3, stronger effect = lower value 1.06 | S. cerevisiae deletion strains, locus YNL175C, strain NOP13, stronger effect = lower value 1.01 | S. cerevisiae deletion strains, locus YNL183C, strain NPR1, stronger effect = lower value 0.979 | S. cerevisiae deletion strains, locus YNL197C, strain WHI3, stronger effect = lower value 1.03 | S. cerevisiae deletion strains, locus YNL209W, strain ssb2, stronger effect = lower value 0.994 | S. cerevisiae deletion strains, locus YNL224C, strain SQS1, stronger effect = lower value 1.01 | S. cerevisiae deletion strains, locus YNL233W, strain BNI4, stronger effect = lower value 1.03 | S. cerevisiae deletion strains, locus YNL248C, strain rpa49, stronger effect = lower value 0.979 | S. cerevisiae deletion strains, locus YNL250W, strain rad50, stronger effect = lower value 0.999 | S. cerevisiae deletion strains, locus YNL271C, strain bni1, stronger effect = lower value 0.977 | S. cerevisiae deletion strains, locus YNL298W, strain CLA4, stronger effect = lower value 0.987 | S. cerevisiae deletion strains, locus YNL307C, strain MCK1, stronger effect = lower value 0.987 | S. cerevisiae deletion strains, locus YNL322C, strain KRE1 (second series), stronger effect = lower value 0.966 | S. cerevisiae deletion strains, locus YNL322C, strain KRE1, stronger effect = lower value 1.02 and 1.01 | S. cerevisiae deletion strains, locus YNR049C, strain mso1, stronger effect = lower value 0.995 | S. cerevisiae deletion strains, locus YNR052C, strain pop2, stronger effect = lower value 0.974 | S. cerevisiae deletion strains, locus YOL006C, strain TOP1, stronger effect = lower value 1.09 | S. cerevisiae deletion strains, locus YOL012C, strain htz1 1.02 | S. cerevisiae deletion strains, locus YOL147C, strain pex11, stronger effect = lower value 0.997 | S. cerevisiae deletion strains, locus YOR001W, strain rrp6, stronger effect = lower value 1.01 | S. cerevisiae deletion strains, locus YOR061W, strain CKA2, stronger effect = lower value 1.02 | S. cerevisiae deletion strains, locus YOR069W, strain VPS5, stronger effect = lower value 1.02 | S. cerevisiae deletion strains, locus YOR070C, strain gyp1, stronger effect = lower value 0.988 | S. cerevisiae deletion strains, locus YOR080W, strain dia2, stronger effect = lower value 0.981 | S. cerevisiae deletion strains, locus YOR083W, strain WHI5 (second series), stronger effect = lower value 1.02 | S. cerevisiae deletion strains, locus YOR083W, strain WHI5, stronger effect = lower value 0.946 | S. cerevisiae deletion strains, locus YOR106W, strain vam3, stronger effect = lower value 0.994 | S. cerevisiae deletion strains, locus YOR136W, strain idh2, stronger effect = lower value 0.996 | S. cerevisiae deletion strains, locus YOR144C, strain elg1, stronger effect = lower value 0.997 | S. cerevisiae deletion strains, locus YOR184W, strain ser1, stronger effect = lower value 0.988 | S. cerevisiae deletion strains, locus YOR231W, strain MKK1, stronger effect = lower value 1.04 | S. cerevisiae deletion strains, locus YOR265W, strain rbl2, stronger effect = lower value 0.989 | S. cerevisiae deletion strains, locus YOR270C, strain vph1, stronger effect = lower value 1.01 | S. cerevisiae deletion strains, locus YOR290C, strain snf2, stronger effect = lower value 0.989 | S. cerevisiae deletion strains, locus YOR316C, strain cot1, stronger effect = lower value 0.999 | S. cerevisiae deletion strains, locus YPL051W, strain arl3, stronger effect = lower value 0.987 | S. cerevisiae deletion strains, locus YPL055C, strain LGE1, stronger effect = lower value 1.09 | S. cerevisiae deletion strains, locus YPL078C, strain atp4, stronger effect = lower value 0.989 | S. cerevisiae deletion strains, locus YPL106C, strain sse1, stronger effect = lower value 0.963 | S. cerevisiae deletion strains, locus YPL240C, strain hsp82, stronger effect = lower value 0.983 | S. cerevisiae deletion strains, locus YPL241C, strain CIN2, stronger effect = lower value 1.02 | S. cerevisiae deletion strains, locus YPL256C, strain CLN2, stronger effect = lower value 1.05 | S. cerevisiae deletion strains, locus YPR119W, strain clb2, stronger effect = lower value 1 | S. cerevisiae deletion strains, locus YPR141C, strain kar3, stronger effect = lower value 1 | S. cerevisiae deletion strains, locus YPR163C, strain tif3, stronger effect = lower value 0.992 | S. cerevisiae deletion strains, locus YPR167C, strain met16, stronger effect = lower value 0.991 | S. cerevisiae deletion strains, strain wtn01, stronger effect = lower value 1.02 | S. cerevisiae strains, strain wild type, stronger effect = lower value 1.01

Reference: PubChem BioAssay AID1159580 (chemical genetic matrix, 2015)
